Out of some 310,000 compounds screened, about 14,000 (4.5%) showed an effect of 50% or more. Effects have a minus sign here. The list comes from a sample in which strong results are over-represented; it also holds similar structures and randomly drawn compounds.
Each compound was assayed against human ether-à-go-go-related gene (hERG) potassium channel (human, UniProt Q12809) (assay: primary screen, population patch clamp on CHO cells stably expressing hERG; higher = less effect of the substance).
Chain of human ether-à-go-go-related gene (hERG) potassium channel (Q12809 whole entry, looked up): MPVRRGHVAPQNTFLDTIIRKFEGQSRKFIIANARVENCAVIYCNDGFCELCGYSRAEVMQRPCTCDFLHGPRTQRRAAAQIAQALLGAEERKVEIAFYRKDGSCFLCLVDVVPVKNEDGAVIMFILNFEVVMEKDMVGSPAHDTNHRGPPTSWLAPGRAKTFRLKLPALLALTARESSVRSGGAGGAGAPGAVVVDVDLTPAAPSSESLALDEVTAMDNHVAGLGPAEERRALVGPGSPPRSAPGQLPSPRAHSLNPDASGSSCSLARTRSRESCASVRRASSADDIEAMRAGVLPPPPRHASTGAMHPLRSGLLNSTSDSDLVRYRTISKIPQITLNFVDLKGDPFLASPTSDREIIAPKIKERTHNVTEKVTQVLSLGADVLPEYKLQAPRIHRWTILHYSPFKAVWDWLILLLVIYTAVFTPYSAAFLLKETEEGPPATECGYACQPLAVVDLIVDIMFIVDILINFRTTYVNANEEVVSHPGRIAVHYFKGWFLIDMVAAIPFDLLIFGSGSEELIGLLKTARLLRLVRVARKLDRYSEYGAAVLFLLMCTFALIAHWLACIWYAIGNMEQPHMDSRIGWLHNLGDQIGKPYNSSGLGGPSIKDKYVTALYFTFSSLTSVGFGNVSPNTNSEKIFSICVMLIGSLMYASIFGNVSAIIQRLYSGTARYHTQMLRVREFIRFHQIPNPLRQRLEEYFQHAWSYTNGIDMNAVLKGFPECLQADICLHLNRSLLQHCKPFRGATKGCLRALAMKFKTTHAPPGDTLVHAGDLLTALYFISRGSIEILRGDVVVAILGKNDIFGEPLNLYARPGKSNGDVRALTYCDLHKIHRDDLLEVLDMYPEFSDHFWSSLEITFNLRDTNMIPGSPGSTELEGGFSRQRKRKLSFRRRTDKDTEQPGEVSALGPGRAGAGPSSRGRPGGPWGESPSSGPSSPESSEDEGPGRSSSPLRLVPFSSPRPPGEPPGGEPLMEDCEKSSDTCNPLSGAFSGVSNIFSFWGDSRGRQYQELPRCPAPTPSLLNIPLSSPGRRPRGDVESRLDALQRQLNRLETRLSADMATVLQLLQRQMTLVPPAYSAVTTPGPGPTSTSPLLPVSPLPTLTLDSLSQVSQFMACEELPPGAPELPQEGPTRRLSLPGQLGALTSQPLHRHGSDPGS
In the case of `CC(=O)Nc1cccc(NC(=O)CSc2ccc(-c3ccco3)nn2)c1`, the “hERG current change (%, negative = inhibition) at 10uM” value is reported as 0.763%.
With `CCOC(=O)N1CCC(N2Cc3cccc(C(=O)Nc4c(C)cccc4CC)c3C2=O)CC1` the “hERG current change (%, negative = inhibition) at 10uM” value was -77.1%.
In the case of `Cc1ccc(C(=O)N2CCN(Cc3ccc4c(c3)OCO4)CC2)cc1C`, the “hERG current change (%, negative = inhibition) at 10uM” value is reported as -14.4%.
In the case of `O=C(O)c1ccccc1C(=O)N1CC=C(c2ccccc2)CC1`, the “hERG current change (%, negative = inhibition) at 10uM” value is reported as 3.44%.
With `CCOC(=O)CCNC(=O)N1CCCC(N(C)CCc2ccccc2)C1` (centres unmarked) the “hERG current change (%, negative = inhibition) at 10uM” value was -49.4%.
For `Cl.O=C(c1coc2ccc(O)c(CN3CCOCC3)c12)C1CC1`, the “hERG current change (%, negative = inhibition) at 10uM” value was 12.3%.
With `CN(C)C(=O)Oc1cccc(OCc2n(C)c3ccccc3[n+]2C)c1.[Cl-]` the “hERG current change (%, negative = inhibition) at 10uM” value was 14.7%.
For `CCn1c(SCc2ccc(OC)cc2)nnc1-c1ccncc1`, the “hERG current change (%, negative = inhibition) at 10uM” value was -18.9%.
`Cc1cc(C)cc(C(=O)NC(CC(N)=O)c2ccc(N3CCC(Br)CC3)c([N+](=O)[O-])c2)c1` (centres unmarked) was tested, and the “hERG current change (%, negative = inhibition) at 10uM” value was -16.1%.
For `CCOC(=O)c1[nH]c(C)c(C(=O)N(C)C)c1C`, the “hERG current change (%, negative = inhibition) at 10uM” value was 4.87%.
In the case of `CCC1=NN(C(=O)Cc2ccc([N+](=O)[O-])cc2)C(O)(c2ccncc2)C1` (centres unmarked), the “hERG current change (%, negative = inhibition) at 10uM” value is reported as -11.9%.
For `Cc1ccc2c(c1)c(N=NC(N)=S)c(O)n2Cc1ccccc1`, the “hERG current change (%, negative = inhibition) at 10uM” value was -1.71%.
In the case of `Cc1ccc(C(=O)NCc2cccnc2)cc1S(=O)(=O)N1CCCCCC1`, the “hERG current change (%, negative = inhibition) at 10uM” value is reported as -65.7%.
In the case of `CCOC(=O)c1cnn(-c2sc(C(=O)OCC)c(C)c2C(=O)OCC)c1N`, the “hERG current change (%, negative = inhibition) at 10uM” value is reported as 16.4%.
In the case of `COc1ccc(-c2c(C)n([O-])c(C)c(-c3ccccc3)[n+]2=O)cc1OC`, the “hERG current change (%, negative = inhibition) at 10uM” value is reported as 7.35%.
In the case of `O=C1CC(c2ccccc2)CC(O)=C1C=NCCN1CCN(Cc2ccccc2)CC1` (centres unmarked), the “hERG current change (%, negative = inhibition) at 10uM” value is reported as -63.1%.
For `CCOc1ccccc1NC(=O)N1CCC(c2nc3ccccc3[nH]2)CC1`, the “hERG current change (%, negative = inhibition) at 10uM” value was -23.6%.
`Cc1c(C(=O)N2CCOCC2)sc2nc(-c3ccccc3)cn12` was tested, and the “hERG current change (%, negative = inhibition) at 10uM” value was -11.2%.
With `COc1ccc2nc(C)cc(N/N=C/c3cccc(OC)c3O)c2c1` the “hERG current change (%, negative = inhibition) at 10uM” value was -13%.
With `Cc1cc(NC(=O)c2cc(-c3ccco3)on2)n(-c2ccccc2)n1` the “hERG current change (%, negative = inhibition) at 10uM” value was -0.313%.
With `Cc1ccc(S(=O)(=O)N2CCN(C(=O)COC(=O)CSc3cc(C)ccc3C)CC2)c(C)c1` the “hERG current change (%, negative = inhibition) at 10uM” value was -6.13%.
For `Cc1ccc(-n2nc3c(=O)n(CC(=O)NCCc4ccc(Cl)cc4)nc(C)c3c2C)cc1`, the “hERG current change (%, negative = inhibition) at 10uM” value was -10.2%.
`CS(=O)c1ccccc1COC(=O)Nc1ccccc1` (centres unmarked) was tested, and the “hERG current change (%, negative = inhibition) at 10uM” value was 9.76%.
`CCOC(=O)c1oc2ccccc2c1CN1CCCCC1.Cl` was tested, and the “hERG current change (%, negative = inhibition) at 10uM” value was -55%.
`CCC1(C)Cc2c(sc3nc(SC)nc(N)c23)CO1` (centres unmarked) was tested, and the “hERG current change (%, negative = inhibition) at 10uM” value was -7.82%.
With `COc1cc(NC(=O)COc2cccc(C)c2C)ccc1NC(=O)c1ccco1` the “hERG current change (%, negative = inhibition) at 10uM” value was 13%.
`CCc1ccc(-c2cn(-c3nc(C)cc(C)n3)c(=N)o2)cc1` was tested, and the “hERG current change (%, negative = inhibition) at 10uM” value was -71.8%.
With `O=C(c1ccc(S(=O)(=O)c2ccccc2Cl)c([N+](=O)[O-])c1)N1CCN(Cc2ccccc2)CC1` the “hERG current change (%, negative = inhibition) at 10uM” value was -25.3%.
In the case of `O=C(OC1CCCCC1=O)c1ccc(S(=O)(=O)Nc2ccccc2)cc1` (centres unmarked), the “hERG current change (%, negative = inhibition) at 10uM” value is reported as 0.644%.
With `Cc1ccc(N(CC(=O)N/N=C/c2cccs2)S(C)(=O)=O)cc1` the “hERG current change (%, negative = inhibition) at 10uM” value was -3.64%.
For `CS(=O)(=O)c1cccc(NC(=O)C2CCCN2S(=O)(=O)c2ccc(F)cc2)c1` (centres unmarked), the “hERG current change (%, negative = inhibition) at 10uM” value was 7.77%.
`O=C(Nc1ccc(NC(=O)c2cccs2)cc1)c1ccc2c(c1)OCCO2` was tested, and the “hERG current change (%, negative = inhibition) at 10uM” value was 15.6%.
`CCCCCCCCCCOC(=O)Cn1c(COc2ccc(Cl)cc2)[n+](C)c2ccccc21.[Cl-]` was tested, and the “hERG current change (%, negative = inhibition) at 10uM” value was -76.2%.
In the case of `CC(C)NC(=O)COC(=O)c1cccc(NS(=O)(=O)/C=C/c2ccccc2)c1`, the “hERG current change (%, negative = inhibition) at 10uM” value is reported as -18%.
`COc1ccc(/C=C/C(=O)NCCOc2ccc(C)cc2)cc1` was tested, and the “hERG current change (%, negative = inhibition) at 10uM” value was 6.3%.
With `CC(C)CCn1c(=O)c2ccccc2n2c(CN3CCCC3)nnc12` the “hERG current change (%, negative = inhibition) at 10uM” value was -2.3%.
In the case of `COC(=O)[C@@H]1C[C@@]2(O)[C@H](O)[C@H](O)[C@H](O)C[C@H]2N1CC1CC1`, the “hERG current change (%, negative = inhibition) at 10uM” value is reported as 6.98%.
`Cc1cc(C)n(-c2nc(SCCN(C)C)c3c4c(sc3n2)CCCC4)n1` was tested, and the “hERG current change (%, negative = inhibition) at 10uM” value was -53.7%.
With `CCN(CC)c1ccc2c(c1)oc(=O)c1c(Cl)cc(=O)oc12` the “hERG current change (%, negative = inhibition) at 10uM” value was 14.8%.
In the case of `O=C(COc1ccc(Br)cc1)N1CCOCC1`, the “hERG current change (%, negative = inhibition) at 10uM” value is reported as -0.627%.
For `COc1cccc(NC(=O)CN2CCN(c3ccc(F)cc3)CC2)c1`, the “hERG current change (%, negative = inhibition) at 10uM” value was -17%.
With `Cc1ccc(CN2CCN(Cc3ccncc3)CC2CCO)o1` (centres unmarked) the “hERG current change (%, negative = inhibition) at 10uM” value was -8.3%.
With `COCCn1c(Cc2ccccc2)nnc1SCC(=O)Nc1cc(C)on1` the “hERG current change (%, negative = inhibition) at 10uM” value was -5.36%.
For `COc1ccc(S(=O)(=O)NCC2CCCN(Cc3ccc(O)cc3)C2)cc1` (centres unmarked), the “hERG current change (%, negative = inhibition) at 10uM” value was -59.2%.
With `CC(=O)N1CCc2c(sc(NC(=O)CCS(=O)(=O)c3ccc(C)cc3)c2C(N)=O)C1` the “hERG current change (%, negative = inhibition) at 10uM” value was 2.54%.
`CCCN(CC1CC1)CC(O)c1ccccc1.O=C(O)C(=O)O` (centres unmarked) was tested, and the “hERG current change (%, negative = inhibition) at 10uM” value was 4.51%.
For `COc1ccc(CC(C#N)(CO)c2nc3ccccc3[nH]2)cc1` (centres unmarked), the “hERG current change (%, negative = inhibition) at 10uM” value was -7.12%.
In the case of `O=C(NCC1CCCN(C2Cc3ccccc3C2)C1)c1cccs1` (centres unmarked), the “hERG current change (%, negative = inhibition) at 10uM” value is reported as -40.7%.
In the case of `CCOC(=O)C1CCCN(Cc2nc(N)nc(Nc3ccccc3OC)n2)C1` (centres unmarked), the “hERG current change (%, negative = inhibition) at 10uM” value is reported as -70.8%.
`Cc1ccc(Nc2nnc(SCn3nnc4ccccc4c3=O)s2)cc1` was tested, and the “hERG current change (%, negative = inhibition) at 10uM” value was 2.83%.
With `Cc1cc(C(=O)N/N=C/C=C/c2ccc(Br)cc2)n[nH]1` the “hERG current change (%, negative = inhibition) at 10uM” value was 9.77%.
With `COc1cc(/C=N/N2CCCCC2)cc([N+](=O)[O-])c1O` the “hERG current change (%, negative = inhibition) at 10uM” value was 20.8%.
With `CCn1cc(C(=O)N(C)Cc2ccc(OC(F)F)cc2)c(=O)c2ccc(C)nc21` the “hERG current change (%, negative = inhibition) at 10uM” value was -65.1%.
With `COc1ccc(N2C(=O)CC(NCCNc3ccc([N+](=O)[O-])cn3)C2=O)cc1` (centres unmarked) the “hERG current change (%, negative = inhibition) at 10uM” value was -34%.
For `Cc1ccc(-c2nn3nnnc3c3ccccc23)cc1C`, the “hERG current change (%, negative = inhibition) at 10uM” value was -1.31%.
For `COc1ccc(NC(=O)C/C(C)=N/NC(=O)c2ccco2)c([N+](=O)[O-])c1`, the “hERG current change (%, negative = inhibition) at 10uM” value was -33.9%.

— paper PMC4336329 (PLoS ONE, 2015)
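Note: peak tail current of the secondary pulse compared with the same well before compound.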
